{"source": "PubChem BioAssay (NCATS)", "note": "Several values for one entry are separate records, joined by “and”; a condition that tells them apart may be missing. Identical values can stand only once. Records with an inconclusive call do not appear. Activity calls are given as the source filed them. Unless noted, calls follow the shape of the full dose curve."}
{"target": "Estrogen receptor (Homo sapiens) (UniProt P03372)", "sequence (P03372 whole entry, looked up)": "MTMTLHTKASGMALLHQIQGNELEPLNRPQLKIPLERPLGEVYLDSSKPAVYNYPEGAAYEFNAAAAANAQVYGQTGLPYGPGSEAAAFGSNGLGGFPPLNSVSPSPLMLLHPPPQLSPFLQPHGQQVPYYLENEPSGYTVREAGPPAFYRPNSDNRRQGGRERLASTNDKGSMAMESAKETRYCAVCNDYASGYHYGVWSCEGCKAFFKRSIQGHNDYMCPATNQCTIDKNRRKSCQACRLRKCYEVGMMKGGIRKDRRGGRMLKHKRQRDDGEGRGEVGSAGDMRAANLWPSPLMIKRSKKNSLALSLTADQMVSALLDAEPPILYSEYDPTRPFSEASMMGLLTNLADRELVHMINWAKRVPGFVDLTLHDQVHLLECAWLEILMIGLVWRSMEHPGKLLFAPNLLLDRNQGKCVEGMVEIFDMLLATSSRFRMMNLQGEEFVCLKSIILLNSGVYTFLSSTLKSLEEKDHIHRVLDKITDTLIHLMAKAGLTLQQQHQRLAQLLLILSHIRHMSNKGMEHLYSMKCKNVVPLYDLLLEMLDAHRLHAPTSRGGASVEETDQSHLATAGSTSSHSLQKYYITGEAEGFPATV", "assay": "qHTS assay for small molecule agonists of estrogen receptor alpha signaling (AID 588514);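 also: 0% = vehicle only and 100% = reference agonist; nearly all actives have a fitted effect of over 70% in size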", "settings": "ER-alpha-UAS-bla HEK293, beta-lactamase ratio, 18 h; series mostly up to 76.8 µM; activation: at the top concentration", "outline": "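Cells were plated at 5000/well, incubated 4 hrs at 37 C, dosed with compound titration series, incubated 18 hrs at 37 C, loaded with CCF4 dye for 2 hrs at RT, then fluorescence was read.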"}
{"smiles": "O=C(O)C(Br)Br", "activation": "-7.67% (inactive)"}
{"smiles": "Nc1ccc(Cc2ccc(N)c(Cl)c2)cc1Cl", "activation": "-8.67% (inactive)"}
{"smiles": "CN(C)c1ccc(N(C)C)cc1", "activation": "-3.32% (inactive)"}
{"smiles": "Brc1ccc(Oc2ccc(Br)cc2Br)c(Br)c1", "activation": "0.756% (inactive)"}
{"smiles": "O=[N+]([O-])c1c(Cl)c(Cl)c(Cl)c(Cl)c1Cl", "Potency": "inactive"}
{"smiles": "CN1CSC(=S)N(C)C1", "Potency": "inactive"}
{"smiles": "CC(C)Br", "activation": "-1.73% (inactive)"}
{"smiles": "CCCC[N+](=O)[O-]", "activation": "-0.857% (inactive)"}
{"smiles": "Cc1cc(-c2cc(C)c(N)c(C)c2)cc(C)c1N", "activation": "-4.35% (inactive)"}
{"smiles": "Nc1cc(Cl)ccc1O", "activation": "4.79% (inactive)"}
{"smiles": "CCN(N=O)C(N)=O", "activation": "-7.76% (inactive)"}
{"smiles": "N#CC(Cl)(Cl)Cl", "activation": "-7.54% (inactive)"}
{"smiles": "O=C(O)C(Br)CBr", "note": "(centres undefined)", "activation": "5.28% (inactive)"}
{"smiles": "Nc1c(Br)cc([N+](=O)[O-])cc1[N+](=O)[O-]", "activation": "-8.71% (inactive)"}
{"smiles": "O=[N+]([O-])c1ccccc1CCl", "activation": "0.421% (inactive)"}
{"smiles": "N#CC(Br)Br", "activation": "-5.36% (inactive)"}
{"smiles": "COP(=S)(OC)SCn1nnc2ccccc2c1=O", "Potency": "inactive"}
{"smiles": "O=C(O)c1cccc(Cl)c1", "activation": "-0.115% (inactive)"}
{"smiles": "O=[N+]([O-])c1cc(Cl)c(Cl)c(Cl)c1", "activation": "0.494% (inactive)"}
{"smiles": "CC(C)(COCC1CO1)COCC1CO1", "note": "(centres undefined)", "activation": "-1.72% (inactive)"}
{"smiles": "c1ccc(N=NNc2ccccc2)cc1", "activation": "8.51% (inactive)"}
{"smiles": "C(CCOCC1CO1)COCC1CO1", "note": "(centres undefined)", "activation": "-1.84% (inactive)"}
{"smiles": "CN(C)c1ccc(N)cc1", "activation": "-0.0325% (inactive)"}
{"target": "Androgen receptor (Homo sapiens) (UniProt P10275)", "sequence (P10275 whole entry, looked up)": "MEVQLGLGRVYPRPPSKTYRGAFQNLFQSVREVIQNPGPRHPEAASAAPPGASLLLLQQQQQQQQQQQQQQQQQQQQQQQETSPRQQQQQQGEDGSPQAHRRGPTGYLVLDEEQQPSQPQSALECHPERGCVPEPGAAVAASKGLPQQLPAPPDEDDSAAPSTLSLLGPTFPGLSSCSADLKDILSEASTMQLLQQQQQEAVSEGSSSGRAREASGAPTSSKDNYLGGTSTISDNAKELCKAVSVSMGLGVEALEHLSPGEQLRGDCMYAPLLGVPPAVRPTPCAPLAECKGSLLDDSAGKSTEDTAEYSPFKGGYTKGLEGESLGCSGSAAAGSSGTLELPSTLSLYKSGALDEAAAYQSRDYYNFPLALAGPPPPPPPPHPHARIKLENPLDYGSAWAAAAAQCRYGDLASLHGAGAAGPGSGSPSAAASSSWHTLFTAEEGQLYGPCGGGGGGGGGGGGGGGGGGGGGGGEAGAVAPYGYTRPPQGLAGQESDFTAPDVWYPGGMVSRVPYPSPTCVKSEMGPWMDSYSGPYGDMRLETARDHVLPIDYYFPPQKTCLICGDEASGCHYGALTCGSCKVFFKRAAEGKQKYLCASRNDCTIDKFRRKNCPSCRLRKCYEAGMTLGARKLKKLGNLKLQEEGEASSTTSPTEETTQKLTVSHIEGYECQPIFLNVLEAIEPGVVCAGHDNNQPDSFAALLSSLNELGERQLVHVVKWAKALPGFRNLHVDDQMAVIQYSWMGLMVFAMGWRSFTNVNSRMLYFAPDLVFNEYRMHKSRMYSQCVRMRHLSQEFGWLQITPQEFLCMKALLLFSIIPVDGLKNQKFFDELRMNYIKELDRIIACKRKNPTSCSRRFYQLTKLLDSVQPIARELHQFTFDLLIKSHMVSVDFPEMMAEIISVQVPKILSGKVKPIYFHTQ", "assay": "qHTS assay for small molecule agonists of androgen receptor signaling (AID 588515; active = well fitted curve in the direction sought with a large enough effect in the signal ratio, with a control signal flat; the % refers to the signal ratio; also: % is scaled to controls: 0 for no effect and ±100 for the full control effect)", "settings": "AR-UAS-bla HEK293, beta-lactamase ratio, agonist 16 h; hits give high values", "outline": "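EC50 and efficacy came from Hill fits of titrations (up to 92 uM) normalized to 30 nM R1881 as 100% and DMSO as 0%. Compound exposure was 16 h at 37 C on AR-UAS-bla HEK293 cells, with a 405/460/530 nm CCF4 fluorescence read.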"}
{"smiles": "Oc1c(Cl)c(Cl)cc(Cl)c1Cl", "activation": "-20.1% (inactive)"}
{"smiles": "O=[N+]([O-])c1c(Cl)c(Cl)c(Cl)c(Cl)c1Cl", "activation": "15.3% (inactive) and 4.1% (inactive)"}
{"smiles": "N#CC(Cl)(Cl)Cl", "activation": "-3.49% (inactive)"}
{"smiles": "CCCCC(CC)COC(=O)c1ccc(C(=O)OCC(CC)CCCC)c(C(=O)OCC(CC)CCCC)c1", "note": "(centres undefined)", "activation": "-4.73% (inactive)"}
{"smiles": "Nc1c(Br)cc([N+](=O)[O-])cc1[N+](=O)[O-]", "activation": "-3.78% (inactive)"}
{"smiles": "COP(=S)(OC)SCn1nnc2ccccc2c1=O", "activation": "-9.55% (inactive) and -1.17% (inactive)"}
{"smiles": "Cc1cc(N=Nc2ccccc2C)ccc1N", "activation": "-4.45% (inactive)"}
{"smiles": "CN(C)c1ccc(N)cc1", "activation": "-5.02% (inactive)"}
{"target": "Bile acid receptor (Homo sapiens) (UniProt Q96RI1)", "sequence (Q96RI1 whole entry, looked up)": "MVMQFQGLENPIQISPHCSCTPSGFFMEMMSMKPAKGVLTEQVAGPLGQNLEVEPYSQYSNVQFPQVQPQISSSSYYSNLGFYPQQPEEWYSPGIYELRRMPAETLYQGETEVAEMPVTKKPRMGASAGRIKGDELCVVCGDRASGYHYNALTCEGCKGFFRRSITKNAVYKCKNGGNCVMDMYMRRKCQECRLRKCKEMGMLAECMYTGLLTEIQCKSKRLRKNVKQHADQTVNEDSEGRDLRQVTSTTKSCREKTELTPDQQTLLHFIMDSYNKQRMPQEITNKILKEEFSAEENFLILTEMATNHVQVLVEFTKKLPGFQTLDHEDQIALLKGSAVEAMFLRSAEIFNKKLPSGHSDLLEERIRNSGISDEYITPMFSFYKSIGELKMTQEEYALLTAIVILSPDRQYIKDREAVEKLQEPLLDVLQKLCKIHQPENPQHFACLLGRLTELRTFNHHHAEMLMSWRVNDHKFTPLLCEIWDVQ", "assay": "qHTS assay for small molecule antagonists of farnesoid X receptor signaling (AID 588526); also: % is scaled to controls: 0 for no effect and ±100 for the full control effect", "settings": "HEK293T FXR-UAS-bla, beta-lactamase ratio, antagonist mode; series mostly up to 76.7 µM; activity change, negative = inhibition: at the top concentration", "outline": "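Beta-lactamase reporter antagonist mode: HEK293T FXR-UAS-bla cells, titrated compound, CDCA stimulation, 16 h 37 C, CCF4 dye 2 h RT. Data normalized to CDCA 50 uM and DMSO; Hill-fit IC50.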"}
{"smiles": "O=C(O)C(Br)Br", "activity change, negative = inhibition": "-0.859% (inactive)"}
{"smiles": "CN(C)c1ccc(N(C)C)cc1", "activity change, negative = inhibition": "-8.89% (inactive)"}
{"smiles": "CC(C)Br", "activity change, negative = inhibition": "1.78% (inactive)"}
{"smiles": "CC(C)[N+](=O)[O-]", "activity change, negative = inhibition": "-6.34% (inactive)"}
{"smiles": "CCCC[N+](=O)[O-]", "activity change, negative = inhibition": "-11.9% (inactive)"}
{"smiles": "CCN(N=O)C(N)=O", "activity change, negative = inhibition": "-1.11% (inactive)"}
{"smiles": "N#CC(Cl)(Cl)Cl", "activity change, negative = inhibition": "-1.08% (inactive)"}
{"smiles": "Nc1c(Br)cc([N+](=O)[O-])cc1[N+](=O)[O-]", "activity change, negative = inhibition": "-16.9% (inactive)"}
{"smiles": "O=[N+]([O-])c1ccccc1CCl", "activity change, negative = inhibition": "-6.64% (inactive)"}
{"smiles": "O=C(O)C(Cl)Br", "note": "(centres undefined)", "activity change, negative = inhibition": "-3.84% (inactive)"}
{"smiles": "O=C(O)c1cccc(Cl)c1", "activity change, negative = inhibition": "-1.84% (inactive)"}
{"smiles": "Cc1cc(N=Nc2ccccc2C)ccc1N", "activity change, negative = inhibition": "-7.36% (inactive)"}
{"smiles": "OCCCCO", "activity change, negative = inhibition": "-9.94% (inactive)"}
{"smiles": "O=[N+]([O-])c1cc(Cl)c(Cl)c(Cl)c1", "activity change, negative = inhibition": "7.42% (inactive)"}
{"smiles": "CC(C)(COCC1CO1)COCC1CO1", "note": "(centres undefined)", "activity change, negative = inhibition": "-7.14% (inactive)"}
{"smiles": "Cc1ccc2c(c1N)C(=O)c1ccccc1C2=O", "outcome": "inactive"}
{"smiles": "C(CCOCC1CO1)COCC1CO1", "note": "(centres undefined)", "activity change, negative = inhibition": "0.628% (inactive)"}
{"smiles": "O=[N+]([O-])/C=C/c1ccccc1", "activity change, negative = inhibition": "-4.38% (inactive)"}
